Several values for one entry are separate records, joined by “and”; a condition that tells them apart may be missing. Equal entries are not always repeated. Hit rate of the full screen: of about 5,500 compounds, about 2,000 (36%) were called active. Not shown: some 18% with an inconclusive outcome. Cut-off read from the data, not from the text of the source: active = normalized growth mostly below about 0.91 (no sharp cut-off); inconclusive = no clear call, values can overlap the other calls; inactive = mostly above about 0.92. Some of the results follow.
Assay: chemical genetic growth profiling, strain panel (AID 1159580);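 note: tested at 20 µM; growth read once vehicle control cultures reached saturation at 30 °C; 1 = growth at the plate median or of vehicle wells; lower values mean less growth of the strain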
Conditions: S. cerevisiae deletion strains, growth OD

Measured: normalized growth

Cc1[nH]c2ccccc2c1CN(C)C
inactive: locus YAL021C, strain ccr4, hits give low values 1.01 | locus YAL026C, strain drs2, hits give low values 1.03 | locus YAL030W, strain snc1, hits give low values 1.02 | locus YBL061C, strain skt5, hits give low values 1.02 | locus YBR009C, strain hhf1, hits give low values 1.02 | locus YBR021W, strain FUR4, hits give low values 0.951 | locus YBR023C, strain chs3, hits give low values 1.02 | locus YBR171W, strain sec66, hits give low values 1.02 | locus YBR229C, strain ROT2, hits give low values 0.998 | locus YBR231C, strain swc5, hits give low values 1.02 | locus YBR279W, strain paf1, hits give low values 1.01 | locus YCL011C, strain gbp2, hits give low values 1.02 | locus YCL016C, strain dcc1, hits give low values 1.01 | locus YCL029C, strain bik1, hits give low values 0.986 | locus YCL069W, strain vba3, hits give low values 1.01 | locus YCR088W, strain abp1, hits give low values 1.02 | locus YDL005C, strain med2, hits give low values 1.03 | locus YDL035C, strain GPR1, hits give low values 1.01 | locus YDL040C, strain nat1, hits give low values 1.02 | locus YDL074C, strain BRE1, hits give low values 1 | locus YDL101C, strain DUN1, hits give low values 1.01 | locus YDL134C, strain PPH21, hits give low values 1.02 | locus YDL185W, strain tfp1, hits give low values 1.01 | locus YDL192W, strain arf1, hits give low values 0.983 | locus YDR001C, strain nth1, hits give low values 1.01 | locus YDR069C, strain doa4, hits give low values 1.02 | locus YDR101C, strain arx1, hits give low values 0.968 | locus YDR137W, strain rgp1, hits give low values 1.03 | locus YDR150W, strain NUM1, hits give low values 1.01 | locus YDR159W, strain sac3, hits give low values 1.05 | locus YDR162C, strain NBP2, hits give low values 1.07 | locus YDR195W, strain ref2 1.03 | locus YDR297W, strain sur2, hits give low values 1.02 | locus YDR318W, strain mcm21, hits give low values 0.995 | locus YDR334W, strain swr1, hits give low values 1.01 | locus YDR335W, strain msn5, hits give low values 1.01 | locus YDR388W, hits give low values 0.993 | locus YDR392W, strain spt3, hits give low values 1.03 | locus YDR502C, strain sam2, hits give low values 0.987 | locus YEL003W, strain gim4, hits give low values 1.01 | locus YEL037C, strain rad23, hits give low values 1.01 | locus YEL061C, strain CIN8 (second series), hits give low values 1.03 | locus YEL061C, strain CIN8, hits give low values 1.02 | locus YER015W, strain faa2, hits give low values 1.01 | locus YER016W, strain bim1, hits give low values 1.01 | locus YER110C, hits give low values 0.984 | locus YER111C, strain swi4, hits give low values 1.03 | locus YER155C, strain BEM2, hits give low values 0.983 | locus YER167W, strain BCK2, hits give low values 1 | locus YFR010W, strain ubp6, hits give low values 1.01 | locus YGL078C, strain dbp3, hits give low values 1.01 | locus YGL086W, strain mad1, hits give low values 0.996 | locus YGL167C, strain pmr1, hits give low values 1.04 | locus YGL173C, strain kem1, hits give low values 1.03 | locus YGL227W, strain vid30, hits give low values 1.01 | locus YGL240W, strain doc1, hits give low values 1.01 | locus YGL248W, strain PDE1, hits give low values 1.03 | locus YGL253W, strain hxk2, hits give low values 1.02 | locus YGR135W, strain pre9, hits give low values 0.995 | locus YGR229C, strain SMI1, hits give low values 1.06 | locus YGR252W, strain gcn5, hits give low values 0.908 | locus YHR013C, strain ard1, hits give low values 1.03 | locus YHR027C, strain rpn1, hits give low values 1.03 | locus YHR030C, strain SLT2, hits give low values 1 and 0.988 | locus YHR079C, strain IRE1 (second series), hits give low values 0.995 | locus YHR079C, strain IRE1, hits give low values 0.982 | locus YHR094C, strain hxt1, hits give low values 0.989 | locus YHR129C, strain ARP1, hits give low values 1.01 | locus YHR142W, strain chs7, hits give low values 1.03 | locus YHR200W, strain rpn10, hits give low values 0.991 | locus YIL066C, strain RNR3, hits give low values 1.02 | locus YIL073C, strain SPO22, hits give low values 1.02 | locus YIL125W, strain kgd1, hits give low values 1.01 | locus YIR030C, strain dcg1, hits give low values 0.99 | locus YJL092W, strain hpr5, hits give low values 1.01 | locus YJL095W, strain BCK1 (second series), hits give low values 1.02 | locus YJL095W, strain BCK1, hits give low values 1.06 and 0.973 | locus YJL115W, strain asf1, hits give low values 1.02 | locus YJL129C, strain trk1, hits give low values 1.03 | locus YJL134W, strain LCB3, hits give low values 0.994 | locus YJL154C, strain vps35, hits give low values 1.02 | locus YJL164C, strain tpk1, hits give low values 1.01 | locus YJL166W, strain qcr8, hits give low values 1.02 | locus YJL168C, strain set2, hits give low values 0.993 | locus YJL187C, strain SWE1 (second series), hits give low values 1.01 | locus YJL187C, strain SWE1, hits give low values 1.02 | locus YJR043C, strain POL32, hits give low values 0.995 | locus YJR066W, strain TOR1, hits give low values 0.906
